The panel holds about 83,000 compounds, 20% with a hit somewhere; the sample as a whole holds those more often.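 Testing used 96-well plates and a 48-hour single-concentration exposure. Example: -40 means 40% of the starting cells died.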 Calls of active or inactive are those of the source. Rule for the calls: active = growth percent below 10; inactive = the rest.
The molecules below were run on MDA-MB-468 breast (assay: NCI-60 one-dose screen, 48 h (100 = growth as untreated, 0 = no growth, -100 = all killed)). Conditions: 10 µM unless noted.

SMILES | growth
Nc1ncc(-c2cnn(C3CCNCC3)c2)cc1-c1nc2ccccc2o1 | -29.1% (active)
O=C1/C(=C/c2ccc([N+](=O)[O-])o2)Oc2ccc(Cl)cc21 | -34.5% (active)
Cc1ccc2c(n1)C[C@H](C(C)(C)O)CC[C@H]2C | 108% (inactive)
CN1CCN(CCCOC(=O)c2c3c(n4ccccc24)C(=O)c2ncccc2C3=O)CC1 | 43.7% (inactive)
CC(=O)N1CC(Nc2ccc(OC(F)(F)F)cc2)=CC1=O | 13.8% (inactive)
CC(=O)Oc1ccc(C)cc1C | 112% (inactive)
CC(=O)Nc1ccc(C(=O)/C=C/c2ccc(N(C)C)cc2)cc1 | 95.6% (inactive)
N#Cc1c(-c2ccccc2)cc(-c2ccccc2)n(CC(=O)O)c1=O | 37.8% (inactive)
COc1cc(NC(C)CCCNC(C)C)c2ncccc2c1OC (configuration not stated) | 32.8% (inactive)
O=[N+]([O-])c1cccc(C2c3ccccc3Oc3ccccc32)c1 | 95.4% (inactive)
CN(C)CCn1cc(-c2ccc3c(Nc4ccc(CC(=O)Nc5cccc(F)c5)cc4)ncnc3c2)cn1 | -82.9% [30 µM] (active)
ClC1=C(Cl)C(=C2C(Cl)=C(Cl)C(Cl)=C2Cl)C(Cl)=C1Cl | 114% (inactive)
COc1ccc2c(c1)c(-c1nnc(N)nc1-c1cn(C)c3ccccc13)cn2C | 78.8% (inactive)
Cc1c(N2CN3C[C@H](C)N4CN(c5c(C)n(C)n(-c6ccccc6)c5=O)CN5C[C@@H](C)N(C2)C3C54)c(=O)n(-c2ccccc2)n1C (some centres not stated) | 97.1% (inactive)
COC(=O)C(CCC(=O)CCl)N1C(=O)c2ccccc2C1=O (configuration not stated) | 32.1% (inactive)
COc1ccc(N(c2nc(-c3ccc([N+](=O)[O-])cc3)cs2)C(C)C)cc1 | 20.4% (inactive)
NC1=NC(c2ccccc2)N=C(Nc2ccccc2)N1 (configuration not stated) | 9.95% (active)
CN(C)c1ccc(Nc2c3ccccc3nc3cc(NC(=O)CCN4CCCC4)ccc23)cc1 | -74.9% (active)
OC(c1cc2cc(Cl)ccc2c2cc(C(F)(F)F)ccc12)C1CCCCN1 (configuration not stated) | -82.2% (active)
CC1=C(C(=O)OCC2CCN(C(=O)OC(C)(C)C)CC2)[C@H](c2cccc(C#N)c2)C2=C(CC(C)(C)CC2=O)N1 | 59.9% (inactive)
Nc1c(C(=O)Nc2ccccc2Cl)sc2nc3c(cc12)CN(Cc1ccccc1)CC3 | 102% (inactive)
Nc1c(C(=O)C[C@@H](N)CO)ccc2c1C(=O)CCO2 | -14.1% (active)
COc1ccc(C2CC(c3ccc(OC)cc3O)=NN2c2ccc(S(N)(=O)=O)cc2)cc1 (configuration not stated) | 56% (inactive)
COc1ccc(NCc2cn(-c3ccc(C(=O)O)cc3)nc2-c2cc(C(F)(F)F)cc(C(F)(F)F)c2)cc1 | 112% (inactive)
COC(=O)Nc1nc2ccc(C(=O)c3cccc(I)c3)cc2[nH]1 | 2.93% (active)
O=C(CN1CCNCC1)N1CCOCC1 | 117% (inactive)
CS(=O)(=O)Nc1ccc(-c2nn(-c3ccc(S(C)(=O)=O)cc3)cc2/C=C/C(=O)c2ccc(NC(=O)CO[N+](=O)[O-])cc2)cc1 | 95% (inactive)

From PubChem BioAssay (NCI)
